# Screening data deposited in PubChem by National Center for Advancing Translational Sciences (NCATS).
# The list is not random: actives were taken first. Their share in the collection is about 8.7%.
# Sfp PPTase inh – inhibitors of Bacillus subtilis Sfp phosphopantetheinyl transferase | Q9F4F7 | Biochemical Sfp PPTase activity, qHTS | Potency, µM, inactives show largest response in the series, negative = inhibition, most hits filed as inhibitors | 310,000 compounds, 3.5% hits | AID 1490;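 note: the enzyme is Sfp with the accession as filed and its product quenches rhodamine fluorescence; 0% = enzyme reaction without inhibitor and -100% = no enzyme wells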
#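 Step 1, compound plus 15 nM Sfp-PPTase, 15 min, room temperature. Step 2, add rhodamine-CoA (5 uM) and BHQ-2-YbbR (12.5 uM). Step 3, read 525/598 nm fluorescence at 0 and 30 min.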
# BAZ2B block – inhibitors of human BAZ2B bromodomain | 360,000 compounds, 4.4% hits | Potency, µM (highest dose often 114 µM), for inactives: at the top dose activity change, negative = inhibition, hits mostly inhibitors | AlphaScreen BAZ2B-H3K14Ac peptide displacement | Q9UIF8; note: % is set by controls: 0 for no effect and ±100 for the full control effect; nearly all actives have a fitted effect of over 60% in size
#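 Compounds, titrated to a top concentration of 110 uM, were incubated 30 min at room temperature with preformed BAZ2B/acetyl-K14 H3 peptide complex (50 nM each). Proximity signal was measured by AlphaScreen after 20 min with beads.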
# JMJD2A Tudor – inhibitors of human JMJD2A Tudor domain. AlphaScreen JMJD2A-Tudor / H3K4me3 peptide binding. O75164. 390,000 compounds, 4.4% hits. Potency, µM (highest dose often 114 µM), without a hit: top-dose activity change, negative = inhibition, usual class: inhibitors; note: % is set by controls: 0 for no effect and ±100 for the full control effect; nearly all actives have a fitted effect of over 50% in size
# 12-LOX inh – inhibitors of human 12S-lipoxygenase ALOX12; 580,000 compounds, 1.1% hits; Potency, µM (titrated, usually from 108 µM), for the others: top-dose activity change, negative = inhibition, usual class: inhibitors; purified 12hLO, xylenol orange hydroperoxide absorbance; AID 1671190; note: % is set by controls: 0 for no effect and ±100 for the full control effect
#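 Purified human 12hLO (150 nM final) in 25 mM Hepes, 0.01% Triton X-100, pH 7.0 was preincubated 15 min at room temperature with compound. Then 40 uM arachidonic acid was added, 30 min. Hydroperoxide was read by Fe-XO absorbance ratio 573/405 nm.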
# G9a inh – G9a (human) methyltransferase inhibition | AID 504332 | Potency, µM (highest dose often 102 µM), for inactives: top-dose activity, negative = inhibition, actives largely listed as inhibitors | Q96KQ7 | 350,000 compounds, 8.8% hits | G9a H3K9 monomethylation, AlphaScreen, 2 h; note: % is set by controls: 0 for no effect and ±100 for the full control effect; nearly all actives have a fitted effect of over 75% in size
#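 AlphaScreen detection with an anti-monomethyl H3K9 antibody quantified product after a 2 h room-temperature reaction containing 500 nM biotinylated H3K9 peptide, 20 µM SAM and 20 nM enzyme, which had been preincubated 15 min with compound.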
# HP1b chromo inh – inhibitors of HP1-beta chromodomain binding to methylated histone tails. Potency, µM (series often up to 114 µM), without a hit: at the highest dose activity change, negative = inhibition, hits mostly inhibitors. AlphaScreen HP1-beta / biotin-H3K9me3 peptide binding. 390,000 compounds, 0.56% hits. P83916. AID 540317; note: nearly all actives have a fitted effect of over 70% in size
#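 AlphaScreen: HP1-beta (50 nM) preformed 30 min with biotin-H3(1-18)K9me3 peptide (50 nM) in PBS pH 7.4, 0.01% Tween-20. Compound added for 30 min at RT, then streptavidin donor/nickel chelate acceptor beads (10 ug/mL) for 30 min.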
# Active calls of the source: *; ? = inconclusive; . = no result shown; ! = not active in a repeat; [ ] = another dose, or the depositor's remark. Calls come from the whole dose curve; as a rule, active = well fitted curve in the direction sought with a large enough effect; inconclusive = small, poorly fitted or top-dose-only effect, or another doubt; inactive = no such curve, though single readings can be large; an effect the other way counts as inactive or inconclusive. Potency is the fitted concentration of half-maximal effect.
SMILES,Sfp PPTase inh,BAZ2B block,JMJD2A Tudor,12-LOX inh,G9a inh,HP1b chromo inh
Cc1ccc(S(=O)(=O)NCCc2ccc(S(N)(=O)=O)cc2)c(C)c1,.,.,.,9%,.,.
COc1cc(C)ccc1OCCOc1ccc(C)cc1I,.,.,.,2%,.,.
CN(C)Cc1nc2ccccc2c(=O)n1Cc1nc(-c2cccc([N+](=O)[O-])c2)cs1,3%,-36%,?,3%,?,?
CC1=C[C@@H](CNCCN2CCNC2=O)[C@H](C(C)C)C[C@H]1Cc1nnc(-c2cccnc2)o1,.,.,.,13%,.,.
COc1cc(NC(=S)NCCCO)c(OC)cc1Cl,?,-10%,-1%,-9%,28µM*,27%
COc1cccc(N2C(=O)C3CCCN3C2c2ccc(N(C)C)cc2)c1 (centres undefined),0%,11%,-20%,-3%,?,40%
COC(=O)C1=C(C(=O)OC)SC2(S1)C(C(=O)OC)=C(C(=O)OC)SC1=C2c2cc(C)ccc2NC1(C)C,2.8µM*,?,56µM*,?,?,-81%
O=C(O/N=C\c1ccc(N2CCCCC2)c([N+](=O)[O-])c1)c1ccc(Cl)cc1Cl,12%,?,?,0%,40µM*,?
COc1ccc(-n2nnnc2C2CCN(S(=O)(=O)c3cc(OC)ccc3OC)CC2)cc1,.,.,.,-28%,.,.
O=C(CSc1nc2ncc(Cl)cc2[nH]1)c1c[nH]c2ccccc12,2%,-4%,-13%,-23%,.,13%
Clc1ccc(CSc2nnc(-c3ccncc3)o2)cc1,3%,-5%,39%,2%,25%[2.33 µM],31%
COC(=O)c1c(-c2cccs2)csc1NC(=O)c1cc(OC)c(OC)c(OC)c1,.,?,89µM*,?,?,?
CC(C)N1C(=O)C2(CCCC2)C1C(=O)N1CCCC1 (centres undefined),.,.,.,20%,.,.
CN(C)CCCN(C(=O)c1ccc(S(=O)(=O)N(C)Cc2ccccc2)cc1)c1nc2cc3c(cc2s1)OCO3,?,?,50µM*,?,50µM*,-15%
CCn1c(-c2ccc(-c3ccccc3)cc2)c[nH]c1=S,9%,-29%,-36%,?,?,21%
COc1ccc(S(=O)(=O)Nc2nc3ccccc3nc2Nc2ccc(OC)cc2OC)cc1,.,.,.,-14%,.,.
COC(=O)CCNC(=O)c1ccc(-c2ccccc2)cc1,.,.,.,31%,.,.
O=C(O)CCC(=O)Nc1ccc(C(=O)N2CCCCC2)cc1,13%,-1%,-6%,18%,29%,14%
Cc1ccc(-c2nn(-c3ccccc3)cc2C(=O)O)o1,-101%,?,.,.,4.5µM*,.
Clc1ccc(-c2cn3cc(Cl)ccc3n2)cc1,9%,-1%,-8%,23%,7%,28%
c1csc(-c2[nH]ncc2CNC2CCC3(CCNCC3)CC2)c1,.,.,.,0%,.,.
COc1ccc(C(=O)CSc2nnc(-c3ccccn3)n2Cc2ccco2)cc1,?,?,?,1%,?,13%
CC(=O)NC(Cc1c[nH]c2ccccc12)C(=O)N1CCN(S(=O)(=O)c2ccccc2F)CC1 (centres undefined),.,.,.,28%,.,.
CCOc1ccc(NC(=O)CCS(=O)(=O)c2ccc(Br)cc2)cc1,0%,35µM*!,18µM*,?,45µM*,20µM*
COc1ccc(C(=O)OC(C)C(=O)NC2CCCCC2C)cc1S(=O)(=O)N1CCOCC1 (centres undefined),.,-7%,0%,1%,79µM*,29%
SMILES,Sfp PPTase inh,BAZ2B block,JMJD2A Tudor,12-LOX inh,G9a inh,HP1b chromo inh
COc1ccc(C(=O)N[C@H]2CO[C@H]3[C@@H]2OC[C@@H]3n2nnnc2-c2ccc3c(c2)OCO3)cc1,.,.,.,15%,.,.
CN(Cc1ccccc1)C(=O)C1CCN(S(=O)(=O)c2ccc3nc4c(c(C(=O)O)c3c2)CCCC4)CC1,7%,50µM*,-32%,-30%,?,4%[57 µM]
CC(C)c1ccccc1NC(=O)CCc1nc2ccccc2s1,?,-13%,-20%,-32%,20µM*,17%
CCN(CC)c1ccc(NC(=O)CCN2C(=O)c3ccccc3S2(=O)=O)c(C)c1,.,13%,-20%,-3%,8.9µM*,-4%
CC1CCC/C(=N\NC(=S)Nc2ccccc2)C1 (centres undefined),-13%,?,79µM*,?,7.9µM*,-13%
NC(=O)c1c(NC(=O)c2cnccn2)sc2c1CCCC2,40µM*,-23%,-8%[11.4 µM],-6%,8.9µM*,25%
CC1CCC(NC(=O)c2cc(-c3ccccc3)nc3ccccc23)CC1 (centres undefined),.,.,.,0.79µM*,.,.
N#Cc1nc(-c2ccc(S(=O)(=O)N3CCCCCC3)cc2)oc1NCc1ccc2c(c1)OCO2,.,.,.,-13%,.,.
Cc1c(C(=O)Nc2ccccc2)csc1-c1ccccc1,11%,4%,-18%,2%,16%,10%
CN1CCN(CC(=O)N/N=C\c2c[nH]c3ccccc23)CC1,?,-34%,.,-17%,16µM*,.
O=C(c1cc2nc(-c3ccco3)cc(C(F)(F)F)n2n1)N1CCCCCC1,56µM*,.,6%,-15%,?,31%
CN1CCN(c2ncc3nc(CCc4ccccc4)c(=O)n(CCc4ccccc4)c3n2)CC1,-6%,.,.,0%,13%[0.501 µM],.
CN(C)CCCN(C(=O)c1ccc([N+](=O)[O-])o1)c1nc2cc3c(cc2s1)OCO3,-4%,-33%,-30%,2%,56µM*,0%
CCOc1ccc(Br)cc1C1C(C(=O)OC)=C(N)Oc2cc(N(C)C)ccc21 (centres undefined),4%,?,50µM*,8%,?,?
OCCN(CCO)c1nc(N2CCCCC2)c2nc(N(CCO)CCO)nc(N3CCCCC3)c2n1,-26%,?,-24%,45µM*!,22µM*,22%
CC(C)Oc1ccc(C(=O)N(Cc2ccco2)Cc2cccs2)cc1,.,9%,-19%,-19%,11%[59 µM],16%
Cc1c(C(=O)Oc2ccc(-c3cnc4ccccc4n3)cc2)cccc1[N+](=O)[O-],50µM*,-24%,-34%,-15%,20µM*,17%
COC(CNC(=O)c1ccc2c3c(onc13)-c1ccccc1C2=O)OC,18µM*,?,50µM*,0%,28µM*,?
O=C(O)/C=C/C(=O)Nc1ccc(N2CCOCC2)nc1N1CCOCC1,10µM*,-22%,-34%,0%,8.9µM*,?
CCOC(=O)COc1c(Cl)cc(C2NC(=S)NC(c3ccccc3)=C2C(C)=O)cc1OC (centres undefined),-5%,-25%,-35%,?,-9%[59 µM],14%
